HepG2 tox: HepG2 cytotoxicity, counter-screen for TGF-b inhibitors. 410,000 tested, 0.76% active. Potency, µM (series often up to 46.1 µM), inactives show top-dose activity change, negative = cytotoxicity, usual class: cytotoxic. HepG2 CAGA-GFP viability, ATP luminescence, 18 h; also: potency is read from the fitted curve at half-maximal effect
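CellTiter-Glo luminescence gave cytotoxicity after 18 hours at 37 degrees C. The cells were HepG2 CAGA-GFP in 1% FBS DMEM, stimulated with 500 pg/mL TGF-beta after compound addition. %Activity was normalised to no-cell wells (complete cell-killing) and DMSO (no toxicity), and curves were fitted and classified.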
TGFb SMAD3 inh: TGF-b pathway inhibition. HepG2 CAGA-GFP TGF-b/SMAD3 reporter, GFP fluorescence, 18 h; TGF-beta stimulated, 500 pg/mL final. Potency, µM (top dose mostly 46.1 µM), for the others: top-dose activity, negative = inhibition, usual class: inhibitors. 410,000 tested, 1.2% active; also: potency is read from the fitted curve at half-maximal effect; % is scaled to controls: 0 for no effect and ±100 for the full control effect; nearly all actives have a fitted effect of over 65% in size
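Cell-based qHTS in HEPG2 carrying a CAGA-GFP Smad reporter; compounds added before 500 pg/mL final TGF-beta, 18 h incubation at 37 degrees C, GFP fluorescence quantified per cell by imaging cytometry.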
ATXN2 expr inh: inhibitors of ATXN2 expression. HEK-293 ATXN2-luciferase reporter, luminescence, 24 h. Potency, µM (series often up to 57 µM), without a hit: top-dose activity change, negative = inhibition, hits mostly inhibitors. 360,000 tested, 0.72% active. AID 1745845; also: potency is read from the fitted curve at half-maximal effect; % is scaled to controls: 0 for no effect and ±100 for the full control effect; nearly all actives have a fitted effect of over 55% in size
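qHTS (up to 57 uM final) was run with 24 h compound exposure of reporter cells at 37 °C. Each well was multiplexed: SteadyGlo luminescence measured ATXN2-luciferase expression after a fluorogenic Gly-Phe-AFC viability readout (25 uM final).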
S2 tox: viability counter-screen for ATXN expression inhibitors | S2 cells (HEK-293 line with an ATXN2-luciferase reporter) viability, CellTiter-Fluor protease fluorescence, 24 h | Potency, µM (highest dose often 56.7 µM), most hits filed as cytotoxic | 400,000 tested, 0.49% active; also: potency is read from the fitted curve at half-maximal effect; nearly all actives have a fitted effect of over 40% in size
D3 antag: blocks the human D3 dopamine receptor; P35462; 360,000 tested, 2.5% active; AID 652054; D3R cells, DiscoveRx beta-arrestin luminescence, antagonist mode; active compounds read low; max response, negative = inhibition, %; in the data active = max response below about -50%; inconclusive = no clear call, values can overlap the other calls; also: % is scaled to controls: 0 for no effect and ±100 for the full control effect
Target sequence (P35462 whole entry, looked up): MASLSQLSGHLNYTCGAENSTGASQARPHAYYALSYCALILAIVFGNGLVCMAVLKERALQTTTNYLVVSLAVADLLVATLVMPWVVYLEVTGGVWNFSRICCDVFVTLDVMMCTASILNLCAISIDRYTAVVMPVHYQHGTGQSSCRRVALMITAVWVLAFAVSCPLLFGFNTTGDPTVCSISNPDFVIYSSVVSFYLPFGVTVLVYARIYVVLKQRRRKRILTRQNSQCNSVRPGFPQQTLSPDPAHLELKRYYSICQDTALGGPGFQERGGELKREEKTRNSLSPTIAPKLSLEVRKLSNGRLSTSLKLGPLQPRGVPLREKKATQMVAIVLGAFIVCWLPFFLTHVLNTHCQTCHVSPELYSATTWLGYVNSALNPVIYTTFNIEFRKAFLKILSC
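Cells expressing the human receptor were seeded at 1500 cells/well, incubated overnight at 37 degrees C in 5% CO2, then exposed to library compounds with dopamine controls for 90 minutes at 37 degrees C before luminescent detection.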
D3 ag: D3 dopamine receptor (human) agonism | P35462 | D3R DiscoveRx beta-arrestin cells, luminescence, 90 min | max activation, % | 410,000 tested, 0.58% active | AID 652048; in the data active = max activation above about 30%; also: 0% is about no effect
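Agonist mode: compounds and dopamine controls were applied to plated cells for 90 min at 37 degrees C after an overnight attachment at 1500 cells/well. Luminescent read-out followed 30 - 60 minutes at room temperature with DiscoveRx detection reagent.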
* marks the source's active call; other numbers are inactive results. An excerpt weighted towards active compounds, which were near 4.8% of everything screened. Unless noted, calls follow the shape of the dose curve; as a rule, active = well fitted curve in the direction sought with a large enough effect; inconclusive = small, poorly fitted or top-dose-only effect, or another doubt; inactive = no such curve, though single readings can be large; an effect the other way counts as inactive or inconclusive.

How did O=c1oc2ccccc2c(N2CCN(c3ccccc3F)CC2)c1CN1CCCC1 do in these assays?
HepG2 tox: -2%; TGFb SMAD3 inh: -1%; ATXN2 expr inh: -21%; S2 tox: inactive; D3 ag: -13

Results for Cc1ccc(C(=O)NCCN2CCC(n3c(=O)[nH]c4ccccc43)CC2)cc1F ?
ATXN2 expr inh: 2%; S2 tox: inactive; D3 antag: -70*; D3 ag: -11

How did O=C(NCCc1nc2ccccc2n1CCCOc1ccc(Cl)cc1)C1CCCCC1 do in these assays?
HepG2 tox: -97%; TGFb SMAD3 inh: 18µM*; D3 ag: -21

How did COc1ccc(-c2nc(CN3CCN(C(=O)c4ccco4)CC3)c(C)o2)c(F)c1 do in these assays?
HepG2 tox: -10%; TGFb SMAD3 inh: -4%; ATXN2 expr inh: -7%; S2 tox: inconclusive; D3 antag: 20; D3 ag: 35*

Results for Brc1ccc2nc(-c3ccco3)c(Cc3ccccc3)n2c1 ?
HepG2 tox: -38%; TGFb SMAD3 inh: inconclusive; ATXN2 expr inh: 3%; S2 tox: inconclusive; D3 antag: 34; D3 ag: 9

Results for CN(C)S(=O)(=O)Oc1cccc(C(=O)Nc2ccc(Cl)c(Cl)c2)c1 ?
HepG2 tox: -41%; TGFb SMAD3 inh: inconclusive; ATXN2 expr inh: -19%; S2 tox: inconclusive; D3 antag: -53*; D3 ag: 5

What do the screens show for `CCCN(CCC)CCCNC(=O)c1cc2c(=O)n(C)c3ccccc3c2s1`?
HepG2 tox: -48%; TGFb SMAD3 inh: -15%; ATXN2 expr inh: -9%; S2 tox: inactive; D3 ag: -25

What do the screens show for `COc1ccc(C(=O)c2c(C(F)(F)F)oc3c2C(=O)c2ccccc2C3=O)cc1OC`?
HepG2 tox: 3.5µM*; TGFb SMAD3 inh: 4µM*; ATXN2 expr inh: inconclusive; S2 tox: 28µM*; D3 antag: 0; D3 ag: -15

How did CC1CCN(CCCCOc2ccccc2[N+](=O)[O-])CC1 do in these assays?
HepG2 tox: 10%; TGFb SMAD3 inh: 24%; ATXN2 expr inh: -6%; S2 tox: inactive; D3 antag: -83*; D3 ag: -22

Results for COc1ccccc1C1c2ccc3ccccc3c2Oc2ncn(CCN(C)C)c(=N)c21 (configuration not stated) ?
HepG2 tox: 16µM*; TGFb SMAD3 inh: inconclusive; ATXN2 expr inh: 25µM*; S2 tox: 22µM*; D3 antag: -21; D3 ag: 5

How did O=C(O)c1cccc(COc2ccc(CO)cc2Cl)c1 do in these assays?
HepG2 tox: -24%; TGFb SMAD3 inh: -11%; ATXN2 expr inh: 0.28µM*; S2 tox: inactive; D3 antag: -2; D3 ag: 3

How did Cc1ccc(S(=O)(=O)Nc2ccc(O)c3ncccc23)cc1 do in these assays?
HepG2 tox: -56%; TGFb SMAD3 inh: inconclusive; ATXN2 expr inh: -29%; S2 tox: inconclusive; D3 antag: -12; D3 ag: 0

What do the screens show for `CC(=O)NC(CC(=O)NNC(=O)C(C)Oc1ccccc1F)c1ccccc1` (configuration not stated)?
HepG2 tox: 5%; TGFb SMAD3 inh: -10%; ATXN2 expr inh: 9%; S2 tox: inactive; D3 antag: 13; D3 ag: 11

Results for Cc1cc(Cl)ccc1NC(=O)C1CCN(S(=O)(=O)c2ccc3[nH]c(=O)ccc3c2)CC1 ?
HepG2 tox: 1%; TGFb SMAD3 inh: -3%; ATXN2 expr inh: 8%; S2 tox: inactive; D3 ag: 1

How did O=C1C2CCCCN2C(=O)N1CCCCN1CCN(c2cccc(Cl)c2)CC1 (configuration not stated) do in these assays?
HepG2 tox: -11%; TGFb SMAD3 inh: 9%; ATXN2 expr inh: -22%; S2 tox: inactive; D3 antag: -60*; D3 ag: 1

How did CCCC(CCC)(C(=O)OCC)C(=O)OCC do in these assays?
ATXN2 expr inh: -8%; S2 tox: inactive

How did O=C(COc1ccc(Cl)cc1)NCCc1csc(-c2cccc(F)c2)n1 do in these assays?
HepG2 tox: -47%; TGFb SMAD3 inh: inconclusive; ATXN2 expr inh: -16%; S2 tox: inactive; D3 ag: -8

What do the screens show for `COC(=O)c1ccc2c(C(=Nc3ccc(N(C)C(=O)CN4CCN(C)CC4)cc3)c3ccccc3)c(O)[nH]c2c1`?
ATXN2 expr inh: 24µM*

Results for CCOc1ccc(C(=O)NCCn2cc(SCC(=O)Nc3cc(C)on3)c3ccccc32)cc1 ?
HepG2 tox: -37%; TGFb SMAD3 inh: -2%; ATXN2 expr inh: 5%; S2 tox: inactive; D3 antag: 3; D3 ag: -2

How did COc1ccc(S(=O)(=O)Nc2cccc3cccnc23)c([N+](=O)[O-])c1 do in these assays?
HepG2 tox: -41%; TGFb SMAD3 inh: inconclusive

What do the screens show for `OCC1(CC2CCCCO2)CCN(Cc2nc3ccccc3[nH]2)CC1` (configuration not stated)?
HepG2 tox: -17%; TGFb SMAD3 inh: -15%; S2 tox: inactive; D3 antag: -2; D3 ag: -5

What do the screens show for `O=C1Nc2cccnc2N(C(=O)CCl)c2ccccc21`?
HepG2 tox: -74%; TGFb SMAD3 inh: inconclusive; ATXN2 expr inh: inconclusive; S2 tox: 20µM*; D3 antag: -8; D3 ag: -12

Results for CC(=O)c1c(C)[nH]c(C(=O)OCC(=O)Nc2ccc(Cl)c(S(=O)(=O)N(C)C)c2)c1C ?
HepG2 tox: 1%; TGFb SMAD3 inh: inconclusive; S2 tox: 13µM*; D3 antag: 11; D3 ag: 0

Results for CCN1CCN(c2cc3c(cc2F)c(=O)c(S(=O)(=O)c2cc(C)cc(C)c2)cn3CC)CC1 ?
HepG2 tox: 5%; TGFb SMAD3 inh: -16%; D3 ag: -16

What do the screens show for `CCOC(=O)N1CCC(NC(=O)c2ccc3c(c2)N(Cc2ccc(F)cc2)C(=O)c2ccccc2S3=O)CC1` (configuration not stated)?
HepG2 tox: -9%; TGFb SMAD3 inh: inconclusive; ATXN2 expr inh: -29%; S2 tox: inactive; D3 ag: -4

What do the screens show for `C=Cc1ccc(CC2(C)C(=O)Nc3c(Cl)cccc32)cc1` (configuration not stated)?
HepG2 tox: -19%; TGFb SMAD3 inh: -3%; ATXN2 expr inh: -5%; S2 tox: inactive; D3 antag: -67*; D3 ag: -4

Source: PubChem BioAssay (National Center for Advancing Translational Sciences (NCATS))
